# HCMV antiviral: inhibitors of human cytomegalovirus. HFF cells, HCMV-luciferase reporter, 72 h; hits give low values. activity change, negative = inhibition, % at 57.5 µM. hit rate 4.5% among 410,000. AID 1259415; in the data active means activity change below about -60%; inconclusive means no clear call, values can overlap the other calls; inactive means above about -39%
#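 Inhibition of viral replication was scored as loss of reporter luminescence in HFFs infected with HCMV-luciferase (MOI 1 PFU/cell) for 72 h; compounds tested at 2 doses, normalized to buffer and Salinomycin controls.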
# Pf growth 96h: P. falciparum growth inhibition at 96 hour, primary screen for plastid delayed-death inhibitors | Potency, µM (doses to about 28.7 µM), usual class: inhibitors | AID 504834 | hit rate 6.9% among 320,000 | P. falciparum luciferase reporter growth, 96 h
#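 Delayed-death screen, second-generation endpoint: infected erythrocytes, 2% hematocrit, 0.05% parasitemia final; 96 hours at 37 C, 5% CO2; luciferase detection reagent; luminescence decrease equals reduced growth.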
# HCV inh: inhibitors of hepatitis C virus infection; Huh7.5.1 HCVcc-Cre infection, luciferase reporter, 44 h; hit rate 3.4% among 340,000; Potency, µM (titrated, usually from 41.8 µM), most hits filed as inhibitors
#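 Cells seeded at 1,000/well and cultured 4 h, then compounds added followed by HCVcc-Cre virus (~0.5 moi). After 44 h further culture, luciferase substrate was added, plates held 15 min at room temperature, and luminescence read for 15 sec.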
# Pf growth 48h: inhibits P. falciparum growth in the first generation, 48 h; P. falciparum luciferase growth in erythrocytes, 48 h; Potency, µM (highest dose often 28.7 µM), actives largely listed as inhibitors; hit rate 5.9% among 310,000; AID 504832
#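 Luciferase-expressing P. falciparum in infected erythrocytes (2% hematocrit, 0.1% parasitemia final) in RPMI 1640/0.5% Albumax were exposed to compound for 48 hours at 37 C, 5% CO2; growth read as luminescence.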
# Hits are given with their value; n = inactive; u = inconclusive; x = no result given; [ ] = another dose, or the depositor's remark. This is a sample that favours compounds with a hit; in the whole collection about 13% have one here. Unless noted, the call rests on the fitted dose curve; in most records, active means well fitted inhibition curve with a large enough effect; inconclusive means small, poorly fitted or top-dose-only effect, or another doubt; inactive means no such curve, though single readings can be large or run the other way.
SMILES,HCMV antiviral,Pf growth 96h,HCV inh,Pf growth 48h
Cc1ccc(S(=O)(=O)N2CCOCC2)cc1C(=O)OCC(=O)N(Cc1ccccc1)C(C)C,n,u,u,15µM
O=C(CSc1ccc2nc(-c3ccccc3)cn2n1)NCC1CCCO1 (stereo unspecified),n,5.2µM,n,n
CN(C)c1ccc(-c2noc(C3CCN(S(=O)(=O)c4ccc(C(=O)O)cc4)CC3)n2)cc1,n,x,n,x
O=c1c(Cc2ccc(F)cc2)c(O)ccn1C1CC1,n,n,n,5.2µM
O=C1C(Cc2ccccc2)C(c2ccccc2)N1c1ccccc1 (stereo unspecified),n,10µM,n,u
CC(=O)N1c2ccccc2CC1C(=O)N1CCN(c2cccc(Cl)c2)CC1 (stereo unspecified),n,x,x,x
COc1ccccc1Nc1nc(-c2ccc3c(c2)NC(=O)CO3)cs1,-63.7,n,10µM,n
Cc1ccc(-c2nc(-c3ccncc3)no2)cc1,n,n,u,n
CCN1CCN(C(=O)c2ccc(-c3nc4ccccc4s3)s2)CC1,n,n,u,n
COc1cc(C2NC(=O)CCC2[N+](=O)[O-])c(OC)cc1Br (stereo unspecified),n,6.57µM,n,n
O=C(CCn1c(=O)c2cccn2c2cccnc21)NCc1cccc(Br)c1,-61,x,x,x
O=C1CCCC2=C1C(c1ccccc1)CC(=O)N2c1ccccc1 (stereo unspecified),n,13µM,n,n
CC(C(=O)Nc1ccc2c(c1)OCCO2)c1ccc([N+](=O)[O-])cc1 (stereo unspecified),n,n,n,3.3µM
CCCN(CCC)C(=O)Cn1c(=O)n(-c2ccc(Cl)c(Cl)c2)c(=O)c2c(C)c(C(=O)N(C)C)sc21,n,x,x,x
CCC(=O)Nc1nc2ccccc2n1Cc1ccc(Cl)cc1,-76.2,n,u,u
CCOc1cc(C(=O)Nc2ccc3c(c2)OCO3)ccc1OCCOc1ccccc1Cl,n,n,n,n
Cc1cc(C)c(CN2C(=O)c3ccccc3S(=O)(=O)c3ccc(C(=O)OCC4CCCO4)cc32)c(C)c1 (stereo unspecified),n,x,x,x
CC1CCN(C(=O)CSc2nc(N)c3c4c(sc3n2)CN(C)CC4)CC1,x,0.83µM,n,2.3µM
COc1ccc(-n2cc(C(=O)NCCc3ccc(C)cc3)c3ccccc3c2=O)cc1,n,x,x,x
Cn1c(=O)n(C/C=C/c2ccccc2)c(=O)c2c1nc1n2CCCN1Cc1ccccc1,n,15µM,u,13µM
CCN(c1cc(C)cc(C)c1)S(=O)(=O)c1nnc(NC(=O)C2CCCCC2)s1,n,x,x,x
CCOc1ccc(NC(=O)CCc2c(C)nc3cc(-c4ccc(Cl)cc4)nn3c2C)cc1,n,x,x,x
O=C(Nc1cccc(F)c1)C1CCCN(S(=O)(=O)c2cccc3cccnc23)C1 (stereo unspecified),n,u,u,9.28µM
Cc1cn2c(=O)cc(COC(=O)c3cccc(NC(=O)COc4ccccc4Cl)c3)nc2s1,n,x,x,x
CCOC(=O)C(C)Sc1nnc(NC(=O)c2ccc(C)c([N+](=O)[O-])c2)s1 (stereo unspecified),n,14.7µM,n,n
SMILES,HCMV antiviral,Pf growth 96h,HCV inh,Pf growth 48h
CCCCCCc1cc2cc(C(=O)Nc3ccc(OC)cc3)c(=O)oc2cc1O,-61,n,u,u
CN(Cc1cccc(F)c1)C(=O)Cc1ccc(S(=O)(=O)N2CCOCC2)s1,u,u,n,u
COc1ccc(Nc2cc(C)c3ccc(O)cc3n2)cc1,n,u,u,0.37µM
CCCCc1nn2c(=O)cc(COC(=O)c3cccc(OC)c3)nc2s1,n,x,x,x
COc1ccc(C(=O)NCC(c2ccco2)N2CCc3ccccc3C2)c(OC)c1 (stereo unspecified),n,x,x,x
CCCC(C(=O)Nc1ccncc1)c1ccccc1 (stereo unspecified),n,2.9µM,n,u
O=C(CN1C(=O)c2ccccc2S1(=O)=O)c1ccc2c(c1)OCCCO2,-96,1.5µM,n,u
COc1ccc(-n2c(SCC(=O)NCc3ccccc3)nc3c([nH]c4ccccc43)c2=O)cc1,n,x,x,x
